The text below walks through data of PubChem BioAssay (Tox21).

A number with no mark means an inactive call. Activity calls are given as the source filed them. Calls come from the whole dose curve; as a rule, active = well fitted curve in the direction sought with a large enough effect in the repeat runs; inconclusive = weak or mixed curves; inactive = flat fitted curve, though single readings scatter.
% is set by controls: 0 for no effect and ±100 for the full control effect.

The assay is described as follows: qHTS assay to test for compound auto fluorescence at 535 nm (green) in HEK293 cell free culture (AID 720682). Conditions: cell-free medium, green autofluorescence 485/535 nm, stronger effect = higher value; series mostly up to 91.3 µM. The text has this:
U.S. Tox21 Program National Center for Advancing Translational Sciences [NCATS] NIH Chemical Genomics Center [NCGC] U.S. Environmental Protection Agency [EPA] National Institutes of Environmental Health Sciences [NIEHS] National Toxicology Program [NTP] U.S. Food and Drug Administration [FDA] Tox21 Assay Overview: Compound auto fluorescence often interferes with screening of the compound library against various biological targets and signaling pathways. Some of these compounds may have fluorophoric properties. Such properties may interfere with the assay outputs resulting in false positives and/or negatives. To decrease such complications and ensure the compound activities are relevant in terms of biological response, the Tox21 10K compound library was screened for auto fluorescence. From the fluorophores used as reporter signals in our screening assays, the auto fluorescence equivalencies of compounds against three fluorophores have been evaluated: Triamterene, Fluorescein and Rose Bengal sodium for blue, green and red fluorescence, respectively. The fluorescence intensities were measured using Excitation/Emission wavelengths at 405/460nm, 485/535nm and 540/590nm for blue, green and red labels, respectively. This assay includes the green fluorescence data.
Tox21 Assay Protocol Summary: 5 uL of culture medium (DMEM containing 10% FBS) per well was dispensed into black wall/clear bottom 1536-well plates using a Multidrop Combi Dispenser (ThermoFisher Scientific, Waltham, MA). After 23 nL compound or DMSO vehicle was transferred into assay plate by a pintool work station (Kalypsys, San Diego, CA), fluorescence intensities in the assay plates were measured by an Envision (PerkinElmer, Shelton, CT) plate reader using three labels for measuring blue, green and red fluorescence at […] 460, 535 and 590nm respectively.
For orientation: qHTS replaces the single test concentration by a dilution series.
With `COC(=O)Nc1ccc(Cl)c(Cl)c1`, the outcome was inactive.
`CCCCCC(=O)OCCc1ccccc1`: the compound was classed as inactive.
The same measure, in the same setting: next, `CC(C)(C)OC(=O)c1cccc(N)c1`: “inactive”; `O=C(c1ccccc1O)c1ccccc1O`: “inactive”; `CCC(C(=O)NC(=O)NC(C)=O)c1ccccc1` (stereo not given): “inactive”.
In the case of `c1ccc(Cc2ccccc2)cc1`, the result was inactive.
The same measure, in the same setting: the result for `CCCOC(=O)CC` reads “inactive”; that for `CC[C@H]1OC(=O)[C@H](C)[C@@H](O[C@H]2C[C@@](C)(OC)[C@@H](O)[C@H](C)O2)[C@H](C)[C@@H](O[C@@H]2O[C@H](C)C[C@H](N(C)C)[C@H]2O)[C@](C)(OC)C[C@@H](C)C(=O)[C@H](C)[C@@H](O)[C@]1(C)O`, “inactive”.
On the same count and under the same terms, the result for `C[N+](C)(C)CCCCCCCCCC[N+](C)(C)C` reads “inactive”.
Take `Cc1c(N)c(=O)n(-c2ccccc2)n1C`: the activity change is -0.102% [at 18.6 µM].
With `CCOCC(C)O` (stereo not given), the result was inactive.
The same measure, in the same setting: next, `CC(C)C(=O)OC(=O)C(C)C`: “inactive”.
As to `CC[N+](CC)(CC(=O)Nc1c(C)cccc1C)Cc1ccccc1` (tested in a mixture with another compound), the compound was classed as inactive.
`NO`: the outcome was inactive.
As to `CN1CC(=O)N/C1=N/C(=O)Nc1cccc(Cl)c1`, the call was inactive.
The same measure, in the same setting: next, `CC12CCC(C(=O)C1=O)C2(C)C` (stereo not given): “inactive”.
As to `O=C(O)c1cc(C(=O)O)cc(C(=O)O)c1`, the result was inactive.
Regarding `CCCc1ncc(C[n+]2ccccc2C)c(N)n1`, the activity change is -0.0094% [at 18.6 µM].
Consider `Cc1ccc(-c2ncc(Cl)cc2-c2ccc(S(C)(=O)=O)cc2)cn1`, for which the call was inactive.
`CC(=O)OCC(=O)[C@@]1(O)[C@H](C)C[C@H]2[C@@H]3CCC4=CC(=O)C=C[C@]4(C)[C@@]3(F)[C@@H](O)C[C@@]21C`: the outcome was inactive.
For `CC(CO)(CO)[N+](=O)[O-]`, the outcome was inactive.
As for `CCCC[N+](C)(CCCC)CCCC`, the compound was classed as inactive.
The same measure, in the same setting: the result for `[O-][n+]1cccc(CO)c1` reads “inactive”.
On the same count and under the same terms, the result for `NC(CCC(=O)O)C(=O)O` (stereo not given) reads “inactive”; that for `O=C(CO)[C@@H](O)[C@H](O)[C@H](O)CO`, “inactive”; that for `CC(C)(CCC(=O)O)C(=O)O`, “inactive”.
For `N[C@H](C(=O)O)[C@@H](O)c1ccc(O)c(O)c1`, the call was inactive.
On the same count and under the same terms, next, `FB(F)F`: “inactive”.
In the case of `N[C@@H](CCC(=O)O)C(=O)O`, the outcome was inactive.
The same measure, in the same setting: the result for `CCN(C=O)CC` reads “inactive”.
Same read-out and setting: next, `Nc1c2c(nc3c1CCC3)CCCC2`: “inactive”.
The same measure, in the same setting: the result for `CC(C)(C)c1ccc(-c2ccc(C(C)(C)C)cc2)cc1` reads “inactive”; that for `CN1C(C)(C)CC(O)CC1(C)C`, “inactive”.
Consider `CC1(C)[C@@H]2CC[C@@]1(C)[C@H](O)C2`, for which the outcome was inactive.
`Cc1cccc(C)c1NC(=O)CC12CCCN1CCC2`: the compound was called inactive.
On to `Nc1ccccn1`, for which the result was inactive.
Take `OCCCCCO`: the compound was classed as inactive.
Regarding `CCN1C=CN(C)C1C` (stereo not given), the outcome was inactive.
Still for that read-out and setting: next, `O=S(=O)(O)c1cccc2c(S(=O)(=O)O)cccc12`: “inactive”; `COc1ccccc1OCC1CNC(=O)O1` (stereo not given): “inactive”.
